From PubChem BioAssay (NCI)
About 83,000 compounds went through this panel and 20% of them were active in at least one assay; those are over-represented in the sample as a whole.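 Single-concentration screen, 48 h exposure, 96-well plates. Endpoint: percent growth. Below 10 = active.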 Calls of active or inactive are those of the source.

Legend:
Test in all cases: NCI-60 one-dose screen, 48 h (100 = growth as untreated, 0 = no growth, -100 = all killed)
Details in all cases: 10 µM unless noted
NCI-H23 lung = system: NCI-H23 lung
NCI-H226 lung = system: NCI-H226 lung
HOP-62 NSCLC = system: HOP-62 NSCLC
HOP-92 NSCLC = system: HOP-92 NSCLC
NCI-H522 lung = system: NCI-H522 lung
A549/ATCC NSCLC = system: A549/ATCC NSCLC
786-0 renal = system: 786-0 renal
COLO 205 colon = system: COLO 205 colon
DU-145 prostate = system: DU-145 prostate
K-562 leukemia = system: K-562 leukemia
MALME-3M melanoma = system: MALME-3M melanoma
MDA-MB-231 breast = system: MDA-MB-231 breast
RXF 393 renal = system: RXF 393 renal
SF-268 CNS = system: SF-268 CNS
SF-295 CNS = system: SF-295 CNS
SF-539 CNS = system: SF-539 CNS
UACC-257 melanoma = system: UACC-257 melanoma
M14 melanoma = system: M14 melanoma
NCI-H460 lung = system: NCI-H460 lung

Measured: growth

CNc1nc2ccccc2n2c(-c3ccc(O)c(O)c3)cnc12
active: NCI-H226 lung -14.9% | NCI-H522 lung -39.6% | COLO 205 colon -54.3% | DU-145 prostate 2.32% | RXF 393 renal -4.31% | SF-268 CNS 5.12% | SF-539 CNS -43% | M14 melanoma -1%
inactive: NCI-H23 lung 16.1% | HOP-62 NSCLC 26.5% | HOP-92 NSCLC 13.9% | A549/ATCC NSCLC 15.9% | 786-0 renal 24.7% | K-562 leukemia 11.1% | MALME-3M melanoma 16% | MDA-MB-231 breast 20.9% | SF-295 CNS 11% | UACC-257 melanoma 57.1%

O=C(COc1ccc(/C=C2/C(=O)Nc3ccc(Cl)cc32)cc1)Nc1ccc(Br)cc1
active: NCI-H23 lung -53.6% | NCI-H226 lung -48.5% | HOP-62 NSCLC -72.6% | NCI-H460 lung -31.6% | HOP-92 NSCLC -48.4% | NCI-H522 lung -35% | A549/ATCC NSCLC -66.2% | 786-0 renal -78.9% | COLO 205 colon 2.47% | DU-145 prostate -9.85% | K-562 leukemia 2.94% | MALME-3M melanoma -41.5% | MDA-MB-231 breast -33.7% | RXF 393 renal -65.7% | SF-295 CNS -59.7% | SF-539 CNS -84.9% | M14 melanoma -2.56%
inactive: SF-268 CNS 16.7% | UACC-257 melanoma 15.1%

O=C(Nc1ccc(S(=O)(=O)N2CCCCC2)cc1)C(Cl)Cl
inactive: NCI-H23 lung 103% | NCI-H226 lung 127% | HOP-62 NSCLC 108% | NCI-H460 lung 108% | HOP-92 NSCLC 116% | NCI-H522 lung 98.4% | A549/ATCC NSCLC 104% | 786-0 renal 98.9% | COLO 205 colon 120% | DU-145 prostate 104% | K-562 leukemia 111% | MALME-3M melanoma 99.3% | MDA-MB-231 breast 109% | RXF 393 renal 115% | SF-268 CNS 105% | SF-295 CNS 106% | SF-539 CNS 107% | UACC-257 melanoma 101% | M14 melanoma 112%

COc1c(B(O)O)cc(F)cc1-c1nc2ccc3[nH]ncc3c2c2c1COCC2
inactive: NCI-H23 lung 78.3% | NCI-H226 lung 50.8% | HOP-62 NSCLC 49.5% | NCI-H460 lung 64.9% | NCI-H522 lung 14.5% | A549/ATCC NSCLC 92.5% | 786-0 renal 46.1% | COLO 205 colon 38.1% | DU-145 prostate 73.5% | K-562 leukemia 63.7% | MALME-3M melanoma 126% | MDA-MB-231 breast 33.4% | SF-268 CNS 44.9% | SF-295 CNS 77.2% | SF-539 CNS 21.7% | UACC-257 melanoma 97.5% | M14 melanoma 114%
active: RXF 393 renal -5.84%

Cn1cc(-c2cc(N)n3nc(-c4c[nH]c5ccccc45)cc3n2)c2cc(Cl)ccc21
inactive: NCI-H226 lung 16.6%
active: NCI-H23 lung -70.7% | HOP-62 NSCLC -73.7% | NCI-H460 lung -59.5% | HOP-92 NSCLC -68.5% | NCI-H522 lung -71.9% | A549/ATCC NSCLC -37.8% | 786-0 renal -67.8% | COLO 205 colon -90.8% | DU-145 prostate -62.6% | K-562 leukemia 7.97% | MALME-3M melanoma -78% | MDA-MB-231 breast -85.5% | RXF 393 renal -84.7% | SF-268 CNS -46.3% | SF-295 CNS -88% | SF-539 CNS -92.2% | UACC-257 melanoma -84.3% | M14 melanoma -75.5%

O=C1Nc2ccccc2/C1=C/C(=O)c1cc2ccccc2oc1=O
inactive: NCI-H23 lung 93.4% | NCI-H226 lung 93.7% | HOP-62 NSCLC 101% | NCI-H460 lung 108% | A549/ATCC NSCLC 106% | 786-0 renal 117% | DU-145 prostate 97.3% | K-562 leukemia 14.5% | MALME-3M melanoma 10.9% | MDA-MB-231 breast 97.6% | RXF 393 renal 91.4% | SF-268 CNS 105% | SF-295 CNS 97.8% | SF-539 CNS 102% | UACC-257 melanoma 104% | M14 melanoma 101%
active: NCI-H522 lung -34.9% | COLO 205 colon -15.4%

Cc1ccc2c(c1)/C(=C/C(=O)c1cc3ccccc3oc1=O)C(=O)N2
inactive: NCI-H23 lung 71.6% | NCI-H226 lung 51.8% | HOP-62 NSCLC 89.4% | NCI-H460 lung 97% | A549/ATCC NSCLC 89.5% | 786-0 renal 74.7% | COLO 205 colon 30.4% | DU-145 prostate 83.9% | MDA-MB-231 breast 65.1% | SF-268 CNS 84.4% | SF-295 CNS 104% | SF-539 CNS 61.1% | UACC-257 melanoma 73.3% | M14 melanoma 37%
active: HOP-92 NSCLC -4.43% | NCI-H522 lung -94.4% | K-562 leukemia 6.62% | MALME-3M melanoma -27.8% | RXF 393 renal -41.2%

COc1c2c(cc3c1C(CCc1ccccc1)N(C)CC3)OCO2 (configuration not stated)
inactive: HOP-62 NSCLC 36.6% | NCI-H522 lung 11.4% | A549/ATCC NSCLC 21.4% | 786-0 renal 12.6% | DU-145 prostate 23.2% | SF-268 CNS 23.2% | UACC-257 melanoma 16.6%
active: NCI-H23 lung 5.64% | NCI-H226 lung -1.8% | NCI-H460 lung 1.55% | HOP-92 NSCLC 1.44% | COLO 205 colon -56.5% | K-562 leukemia 6.06% | MALME-3M melanoma -65.8% | MDA-MB-231 breast -11.7% | RXF 393 renal -12.1% | SF-295 CNS -70.1% | SF-539 CNS -40.2% | M14 melanoma -26.4%

CN(CCSSCCN1CCOCC1)C(=O)Oc1cc2c(c3ccccc13)[C@H](CCl)CN2C(=O)c1cc2cc(OCCCN3CCC3)ccc2[nH]1
active: NCI-H23 lung -67.5% | NCI-H226 lung -11.7% | HOP-62 NSCLC -64.7% | NCI-H460 lung -23.3% | HOP-92 NSCLC -14.1% | NCI-H522 lung -66.4% | A549/ATCC NSCLC -45.8% | 786-0 renal -35% | COLO 205 colon -74% | DU-145 prostate -70.8% | K-562 leukemia -34.6% | MALME-3M melanoma -79.5% | MDA-MB-231 breast -23.7% | RXF 393 renal -77.4% | SF-268 CNS 3.42% | SF-295 CNS 1.02% | SF-539 CNS -86.2% | UACC-257 melanoma -17.1% | M14 melanoma -72.5%

CN1CCN(CCS(=O)(=O)Nc2cc(-c3ccc4ncnc(Nc5ccc(F)c(Cl)c5)c4c3)cnc2Cl)CC1
active: HOP-92 NSCLC -10.2% | COLO 205 colon -31.9% | MALME-3M melanoma -90.5% | MDA-MB-231 breast -41.3% | RXF 393 renal -1.07% | SF-295 CNS 7.8% | SF-539 CNS -8.6%
inactive: NCI-H23 lung 13% | NCI-H226 lung 48.9% | HOP-62 NSCLC 39.9% | NCI-H522 lung 10.1% | A549/ATCC NSCLC 55.6% | 786-0 renal 19.4% | DU-145 prostate 14.8% | K-562 leukemia 20.2% | SF-268 CNS 40.8% | UACC-257 melanoma 18.2% | M14 melanoma 20.9%

Cn1cc(-c2cc(N)n3nc(-c4c[nH]c5ccc(Cl)cc45)cc3n2)c2cccnc21
active: NCI-H23 lung -75.7% | NCI-H226 lung -58.4% | HOP-62 NSCLC -88.9% | NCI-H522 lung -82.1% | A549/ATCC NSCLC -77.2% | 786-0 renal -92.5% | COLO 205 colon -83.1% | DU-145 prostate -87.6% | K-562 leukemia -24.9% | MALME-3M melanoma -92.3% | MDA-MB-231 breast -82.3% | RXF 393 renal -73.4% | SF-268 CNS -47.4% | SF-295 CNS -92.6% | SF-539 CNS -95.6% | UACC-257 melanoma -85.5% | M14 melanoma -90.5%

CN(C)c1nc(NCCNS(=O)(=O)c2ccc(C(=O)/C=C/c3ccc(C(F)(F)F)cc3)cc2)nc(N2CCOCC2)n1
active: NCI-H23 lung -64.2% | 786-0 renal -85.1% | DU-145 prostate 3.39% | K-562 leukemia -13.6% | MDA-MB-231 breast -59.1% | RXF 393 renal -76.6% | SF-295 CNS 7.03% | SF-539 CNS -95.4% | M14 melanoma -87.5%
inactive: NCI-H226 lung 60.8% | HOP-62 NSCLC 80.1% | NCI-H460 lung 28.8% | HOP-92 NSCLC 32.3% | NCI-H522 lung 18.5% | A549/ATCC NSCLC 16.6% | COLO 205 colon 16.1% | MALME-3M melanoma 56.5% | SF-268 CNS 50.5% | UACC-257 melanoma 37.9%
